SMILES strings stand for the structures. Results filed as inconclusive are left out. Entries that show only a call come without a potency. Calls of active or inactive are those of the source. Calls come from the whole dose curve; as a rule, active = well fitted cell-killing curve with a large enough effect in the repeat runs; inconclusive = weak or mixed curves, or effect the other way; inactive = flat fitted curve, though single readings scatter.
Potency is the fitted concentration of half-maximal effect.

The test can be described thus: qHTS assay to identify small molecule that activate the aryl hydrocarbon receptor (AhR) signaling pathway - cell viability counter screen (AID 743086). Note: nearly all actives have a fitted effect of over 45% in size. Particulars: HepG2-AhR-luc viability, CellTiter-Fluor, 24 h; series mostly up to 70.3 µM. An excerpt:
U.S. Tox21 Program National Center for Advancing Translational Sciences [NCATS] NIH Chemical Genomics Center [NCGC] U.S. Environmental Protection Agency [EPA] National Institutes of Environmental Health Sciences [NIEHS] National Toxicology Program [NTP] U.S. Food and Drug Administration [FDA] Tox21 Assay overview: The Aryl hydrocarbon Receptor (AhR), a member of the family of basic helix-loop-helix transcription factors, is crucial to adaptive responses to environmental changes. AhR mediates cellular responses to environmental pollutants such as aromatic hydrocarbons through induction of phase I and II enzymes but also interacts with other nuclear receptor signaling pathways A cell based HepG2-AhR-luc assay (HG2L7.5c1 cell line, developed by Dr. Michael S. Denison, University of California at Davis) was used to assess the activation of AhR. HepG2 (human hepatocellular carcinoma) cells were stably transfected with an Ah receptor-responsive firefly luciferase reporter gene plasmid containing 20 dioxin responsive elements and luciferase reporter gene. Increased luciferase activity can be used to identify the compounds that induce AhR activation. The cytotoxicity of the compounds screened against the HepG2-AhR-luc cell line was tested in parallel by measuring the cell viability using CellTiter-Fluor assay in the same wells.
Tox21 Assay Protocol Summary: 4000 cells in 5 uL/well were dispensed into white wall/solid bottom 1536-well plates using a Multidrop Combi (Thermo Fisher Scientific Inc., Waltham, MA) dispenser. After the assay plates were incubated at 37C for 5 h, 23 nL of compound or DMSO vehicle was transferred to the assay plates by a pintool station (Kalypsys, San Diego, CA). The plates were incubated at 37C for 24 hr. For cell viability measurement, 1 ul/well of CellTiter-Fluor reagent (Promega, Madison, WI) was added into the assay plates using a Flying Reagent Dispenser (FRD) (Aurora Discovery, CA),and then the assay plates were incubated at 37C for 30 min. The fluorescence intensity in the plates was measured using a ViewLux plate reader (PerkinElmer, Shelton, CT), followed by the addition of 4 uL of ONE-Glo Luciferase Assay reagent (Promega) using an FRD (Aurora Discovery). After the assay plates were incubated at room temperature for 30 min, luminescence intensity was measured using a ViewLux plate reader (Perkin Elmer).
In the case of `O=P(O)(O)C(Cl)(Cl)P(=O)(O)O`, the Potency entry is “inactive”.

With `C/C=C(\CC)C(=O)NC(N)=O`, the Potency entry is “inactive”. For `c1ccc2c(c1)Sc1ccccc1N2C[C@@H]1CN2CCC1CC2`, the Potency entry was “inactive”. Consider `CCC1(CC)C(=O)NC(=O)N(C)C1=O`, for which the Potency entry was “inactive”. Consider `Nc1ccc([N+](=O)[O-])cc1`, for which the Potency is 40.9 µM (active).

For `COC(=O)[C@@H]1[C@H]2CC[C@@H](C[C@H]1OC(=O)c1ccccc1)N2C`, the Potency entry was “inactive”.

For the molecule `C[C@@H]1[C@H]2Cc3ccc(O)cc3[C@]1(C)CCN2C`, the Potency entry was “inactive”. `CCCCc1ccc(C(=O)O)nc1`: the Potency result was “inactive”. Take `CO/C=C(/C(=O)OC)c1ccccc1Oc1cc(Oc2ccccc2C#N)ncn1`: the Potency was 37.6 µM (active). `O=C1C(I)=CC(=C(c2cc(I)c(O)c(I)c2)c2ccccc2C(=O)O)C=C1I`: the Potency entry is “inactive”. For `CN1[C@H]2CC[C@@H]1[C@@H](C(=O)O)[C@@H](OC(=O)c1ccccc1)C2`, the Potency result is “inactive”. The same measure for `COc1ccc(OC)c([C@@H](O)[C@H](C)N)c1`: “inactive”; for `CN[C@@]1(c2ccccc2Cl)CCCCC1=O`: “inactive”. As to `CC(=O)OC1CN2CCC1CC2` (stereo not given), the Potency result is “inactive”. The same measure for `O=C1C[C@@H]2OCC=C3CN4CC[C@]56c7ccccc7N1[C@H]5[C@H]2[C@H]3C[C@H]46` (tested in a mixture with another compound): “inactive”. On to `CCOc1ccc2c3c1O[C@H]1[C@@H](O)C=C[C@H]4[C@@H](C2)N(C)CC[C@@]341`, for which the Potency entry is “inactive”. The same measure for `CC(=O)O[C@H]1C[C@H](O[C@H]2[C@@H](O)C[C@H](O[C@H]3[C@@H](O)C[C@H](OC4CC[C@@]5(C)[C@H](CC[C@@H]6[C@@H]5CC[C@]5(C)[C@@H](C7=CC(=O)OC7)CC[C@]65O)C4)O[C@@H]3C)O[C@@H]2C)O[C@H](C)[C@H]1O[C@@H]1O[C@H](CO)[C@@H](O)[C@H](O)[C@H]1O` (stereo not given in full): “inactive”; for `C[C@H]1CC[C@]2(NC1)O[C@H]1C[C@H]3[C@@H]4CC[C@H]5C[C@@H](O[C@@H]6O[C@H](CO)[C@H](O[C@@H]7O[C@H](CO)[C@@H](O)[C@H](O[C@@H]8OC[C@@H](O)[C@H](O)[C@H]8O)[C@H]7O[C@@H]7O[C@H](CO)[C@@H](O)[C@H](O)[C@H]7O)[C@H](O)[C@H]6O)CC[C@]5(C)[C@H]4CC[C@]3(C)[C@H]1[C@@H]2C`: 5.96 µM (active). The value for `c1ccccc1` was “inactive”.

For `S=C(S)N1CCNCC1`, the Potency entry is “inactive”. Regarding `CCCSc1cc(OC)c(CCN)cc1OC`, the Potency is 32.5 µM (active).

In the case of `COc1ccc(OC)c(C[C@H](C)N)c1`, the Potency entry is “inactive”. For the molecule `C[N+]1(C)CCCCC1COC(=O)C(O)(c1ccccc1)c1ccccc1` (stereo not given), the Potency entry was “inactive”. As to `Cc1ccccc1-n1c(CF)nc2ccc(N)cc2c1=O`, the Potency entry is “inactive”. Regarding `CCC1(C)CC(=O)NC(=O)C1`, the Potency result is “inactive”.

As to `CCCCC[C@@H](O)C1C(=O)OC(C)[C@H](O)/C=C/C=C/C=C/C=C/C=C(\C)C(O)C(O)C(O)C[C@H](O)C[C@H](O)C[C@H](O)C[C@H](O)C[C@@H]1O` (stereo not given in full), the Potency result is “inactive”. `CC(C)C[C@H](CN)CC(=O)O`: the Potency entry is “inactive”.

With `O=C1CN=C(c2ccccc2)c2cc(Cl)ccc2N1`, the Potency entry is “inactive”.

In the case of `CC[N+](C)(CC)CCOC(=O)C(O)(c1ccccc1)c1ccccc1`, the Potency result was “inactive”. With `O=C(O)/C=C\C(=O)O`, the Potency result was “inactive”. In the case of `CCN(CC)C(=O)N[C@H]1C[C@@H]2c3cccc4[nH]cc(c34)C[C@H]2N(C)C1`, the Potency entry was “inactive”. Consider `C[N+]1([O-])[C@@H]2CC[C@H]1CC(OC(=O)C(CO)c1ccccc1)C2` (stereo not given in full), for which the Potency result is “inactive”. The value for `O=C1CN(O)C(c2ccccc2)=c2cc(Cl)ccc2=N1` was “inactive”; that for `CCC1C(C)=NN=C(c2ccc(OC)c(OC)c2)c2cc(OC)c(OC)cc21` (stereo not given) was “inactive”; that for `OC[C@@H](O)[C@H]1O[C@@H]2O[C@@H](C(Cl)(Cl)Cl)O[C@@H]2[C@H]1O` was “inactive”. For `O=C(NC(=O)c1c(F)cccc1F)Nc1ccc(Cl)c(Oc2ncc(C(F)(F)F)cc2Cl)c1`, the Potency entry is “inactive”. Take `Cc1nnc2n1-c1sc(Br)cc1C(c1ccccc1Cl)=NC2`: the Potency result was “inactive”.

With `CCNC(C)Cc1cccc(C(F)(F)F)c1` (stereo not given), the Potency result was “inactive”. As for `CN[C@H]1C[C@@H](N)[C@H](O)[C@@H](O[C@@H]2O[C@H](CO)[C@H](O)[C@@H]3OC4(O[C@H]23)O[C@H](C(N)CO)[C@H](O)[C@H](O)[C@H]4O)[C@@H]1O` (stereo not given in full), the Potency result is “inactive”. `CC(=O)O[C@H]1CC[C@H]2[C@@H]3CCC4=CC(=O)CCC4=C3C=C[C@]12C`: the Potency result was “inactive”.

These data come from PubChem BioAssay (Tox21).
